IL2 activator – IL-2 activation; hit rate 0.065% among 360,000; AID 652025; activation, % (series mostly up to about 46 µM); IL-2 activation reporter assay, cell-based qHTS; stimulated with anti-CD3/CD4/CD28 beads; in transgenic mouse T cells; in the data active = activation above about 50%; inconclusive = mostly about 30% to 49%; note: 0% is about no effect
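First, unstimulated transgenic mouse T cells were exposed to compound for 60 min. Next, anti-CD3/anti-CD4-coated beads with anti-CD28 were added. Finally, after 18 h at 37 degrees C, EGFP and DsRed were imaged.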
BRCA1 expr up – BRCA1 expression activation; hit rate 1.1% among 380,000; Potency, µM (highest dose often 46.1 µM), for inactives: at the top dose activation, hits mostly activators; MCF7-BRCA1-FFLuc reporter, luminescence, 48 h; response scale: scaled: vehicle 0%, 10 µM genistein 100%; note: potency is the fitted concentration of half-maximal effect; nearly all actives have a fitted effect of over 80% in size
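Compounds are tested at multiple concentrations on MCF7 BRCA1-luciferase reporter cells seeded at 2000 per well; after 48 h, a single luminescence end-point is taken and curves fitted to the normalized data.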
ELG1 DNA repair – inhibitors of ELG1-dependent DNA repair in HEK293T cells | HEK293T ELG1-luciferase reporter, luminescence, 16 h; DNA damage induced by 5-fluorouridine | AID 504467 | Potency, µM (doses to about 46.1 µM), for inactives: top-dose activity change, negative = inhibition, hits mostly inhibitors | hit rate 2.3% among 330,000; note: potency is the fitted concentration of half-maximal effect; % is set by controls: 0 for no effect and ±100 for the full control effect; nearly all actives have a fitted effect of over 55% in size
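Overnight (16 hr) co-exposure of 2,000 cells/well to 5-fluorouridine and compound at 37 °C preceded detection. Luciferase was quantified via ONE-Glo luminescence; loss of signal denotes inhibition.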
Nrf2 ARE act – Nrf2 pathway activation | AREc32 ARE-luciferase reporter (MCF7-derived line), luminescence, 24 h | Potency, µM (series often up to 46.1 µM), inactives show at the top dose activation, actives largely listed as activators | hit rate 0.31% among 410,000 | AID 624171; note: potency is the fitted concentration of half-maximal effect; % of control where 0% means no effect; nearly all actives have a fitted effect of over 65% in size
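Quantitative high-throughput format: AREc32 reporter cells, 1000 per well, received compound by pin transfer and were incubated 24 hr at 37 deg C, 5% CO2, before Steady-Glo luminescence detection.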
Active calls of the source: *; ? = inconclusive; · = no result given; [ ] = dose if it differs, or a comment. Most compounds without a hit are left out; they make up all but 3.1% or so of the library. Unless noted, calls come from the whole dose curve; as a rule, active = well fitted curve in the direction sought with a large enough effect; inconclusive = small, poorly fitted or top-dose-only effect, or another doubt; inactive = no such curve, though single readings can be large; an effect the other way counts as inactive or inconclusive.

SMILES	IL2 activator	BRCA1 expr up	ELG1 DNA repair	Nrf2 ARE act
COc1ccc(N2CCN(c3ncnc4scc(-c5ccccc5)c34)CC2)cc1	-0.3	-73.3%	16.4µM*	3.3%
Cc1ccc(NC(=O)Cn2c(-c3ccc4c(c3)OCO4)cn(-c3ccccc3)c2=O)cc1	·	·	·	3.8%
Cc1ccc(-n2cnc3cc(C(=O)NCc4ccc(F)cc4)ccc32)c(C)c1	·	·	·	4.0%
COc1ccc(CNc2cccnc2Cl)cc1	0.1	10µM*	·	4.8%
CN(C(=O)c1cc2sccc2n1C)C1CCCCC1	-2.6	6.31µM*	?	0.3%
COc1ccc(Nc2oc(-c3cccs3)nc2C#N)cc1	-0.5	1.41µM*	?	8.1%
Cc1ccc(CSc2nc3cccnc3n2Cc2ccc(C(=O)NCCc3cccs3)cc2)cc1	·	·	·	2.8%
COc1ccc(NC(=O)Cn2cnc3c(oc4ccccc43)c2=O)cc1OC	·	·	·	-0.9%
Cc1ccc(OCCCC(=O)Nc2nc3ccccc3[nH]2)cc1	0.2	-21.8%	-11.6%	-0.7%
Cc1nn(-c2ccccc2)c(Cl)c1C(=O)N1CCN(c2ncnc3c2cnn3-c2ccccc2)CC1	-0.8	-83.3%	7.31µM*	-0.6%
COc1ccc(NC(=S)Nc2cc(C)ccn2)c(OC)c1	0.2	78.7%	?	14.3%
COc1ccccc1NC(=O)Nc1nc(CC(=O)N2CCN(c3ccccc3F)CC2)cs1	-0.6	-14.5%	16.4µM*	1.9%
Cc1ccc2nc(SCC(=O)Nc3ccc4c(c3)OCCO4)[nH]c2c1	-1.7	66.3%	1.3%	1.6%
COc1ccc(-c2cc(C(=O)N3CCN(c4ccccc4)CC3)c3ccccc3n2)cc1OC	-1.3	-39.1%	16.4µM*	4.4%
Cc1ccc([C@H]2C(C(=O)O)=CCN2S(=O)(=O)c2ccc(C)cc2)cc1	1.0	·	·	·
CCOC(=O)c1ccc(CNc2ncnc3nc[nH]c23)cc1	·	-1.2%	·	·
CCc1ccc2oc(C(=O)N(Cc3ccc(N(C)C)cc3)Cc3ccco3)c(C)c2c1	·	·	·	5.0%
CCc1nc2ccccc2c(C(=O)OCC(=O)Nc2ccc(S(=O)(=O)N3CCOCC3)cc2)c1C	-0.1	-73.5%	18.4µM*	0.0%
C/C(=N\NC(=O)c1ccc(NS(=O)(=O)c2cccs2)cc1)c1ccccn1	-1.5	-18.8%	3.66µM*	2.0%
CC(=O)Nc1cccc(C(=O)OCC(=O)c2ccccc2Cl)c1	-4.0	?	?	3.8%
COc1ccc(CCNC(=S)N2CCC(Cc3ccccc3)CC2)cc1OC	-2.2	-34.0%	9.2µM*	5.6%
CN(CC(=O)Nc1ccc(F)c(F)c1F)C(=O)/C=C/c1ccco1	-0.7	-11.8%	?	12.6µM*
COc1cccc(-c2cnc3cccnn23)c1	-0.2	12.6µM*	·	-0.5%[9.22 µM]
Cc1ccc(Nc2nc(N)c([N+](=O)[O-])c(N3CCC(C)CC3)n2)cc1C	0.2	-17.0%	?	-0.3%
CCn1cnc2cc(NC(=O)c3ccc(C)cc3)ccc21	6.7	4.47µM*	?	0.0%
SMILES	IL2 activator	BRCA1 expr up	ELG1 DNA repair	Nrf2 ARE act
Cc1c(C(=O)N(Cc2ccccc2F)C2CCS(=O)(=O)C2)oc2ccc(F)cc12 (stereo unspecified)	·	·	·	3.3%
COc1ccc(-c2csc3ncnc(Sc4nnnn4C)c23)cc1	-2.8	-63.6%	?	?
O=C(Cc1ccccc1)Nc1cc2c(cc1Cl)OCCCO2	-2.5	3.16µM*	?	2.3%
CC(C)c1ccccc1NC(=O)CN(c1ccccc1)S(=O)(=O)N(C)C	·	0.0%	·	-0.9%
CC(C)SCCCCOc1ccc2ccccc2c1	0.1	8.91µM*	?	-0.2%
O=C(C1CCCN(S(=O)(=O)c2ccc(Br)s2)C1)N1CCN(c2ccccc2)CC1 (stereo unspecified)	-4.0	-62.9%	14.6µM*	-0.4%
Cc1cccc(N2CCN(C(=O)C3CCN(S(=O)(=O)c4c(C)noc4C)CC3)CC2C)c1 (stereo unspecified)	-0.8	-35.4%	20.6µM*	0.2%
S=C(NCCc1ccccc1)Nc1cccc2cnccc12	-2.8	-27.9%	1.46µM*	3.0%
CCOC(=O)c1csc(-c2sccc2Br)n1	1.5	93.6%	?	14.1µM*
CSc1ccccc1OCc1cc(C(=O)N(C)Cc2nonc2C)no1	0.6	11.2µM*	?	2.4%
Cc1ccsc1/C=N/Nc1nc2ccccc2[nH]1	-0.7	?	?	18.9%
Cc1ccc(-n2cc3c(c2-c2ccccc2Br)c(=O)n(C)c(=O)n3C)cc1N	·	·	·	5.7%
COc1ccc(OCCCSc2ncccn2)cc1	-0.3	12.6µM*	?	4.8%
O=C(Nc1nc2ccccc2s1)c1c(F)cccc1Cl	0.1	10µM*	?	7.3%
CC(=O)N/N=C\c1ccccc1OC/C=C/c1ccccc1	2.4	2.82µM*	?	5.4%
CC(C)(C)c1ccc(/C=N/NC(=O)C2CCCC2)cc1	-3.2	5.62µM*	?	-0.4%
Cc1ccccc1CSc1ncc(Cl)c(C(=O)Nc2nc3ccc(F)cc3s2)n1	·	12.4%	·	-0.2%
CCC(CO)Nc1ccn2nc(-c3cccs3)cc2n1 (stereo unspecified)	-0.4	5.62µM*	·	0.1%
O/N=C/c1ccc(OCc2ccccc2)c(Cl)c1	-3.2	10µM*	?	3.0%
Cc1cc(NC(=O)Nc2cc(Cl)sc2Cl)no1	-6.5	-37.1%	0.4%	3.16µM*
CCCOC(=O)c1c(-c2ccccc2)c(-c2ccccc2)nn(C)c1=O	·	·	·	4.4%
CN(C)c1ccc(/C=C/c2nc3ccccc3c(=O)[nH]2)cc1	60.9*	?	?	-0.1%
COc1ccc2c(c1)NC(c1ccc(OCC(C)C)cc1)=NC(c1ccncc1)=N2	·	·	·	2.7%
O=C(CCCOc1ccccc1)Nc1nc2ccccc2[nH]1	0.2	6.31µM*	?	3.3%
CCN1CCN(c2cc(C)c3cc(NC(=O)c4cc(OC)cc(OC)c4)ccc3n2)CC1	-5.2	6.31µM*	?	8.0%
SMILES	IL2 activator	BRCA1 expr up	ELG1 DNA repair	Nrf2 ARE act
Cc1ccc(C(=O)Nc2ccc3c(c2)ncn3C)cc1	-3.0	?	?	0.0%
O=[N+]([O-])c1cccc(/C=N/N2CCN(Cc3ccccc3)CC2)c1	0.6	12.6µM*	?	3.5%
COc1ccc(NC(=O)c2oc3ccc(S(=O)(=O)N4CCC5(CC4)OCCO5)cc3c2C)cc1	-2.4	-83.8%	5.8µM*	0.4%
O=C(Nc1cnn(Cc2ccc(Cl)cc2Cl)c1)c1cc(-c2cccs2)on1	-2.1	-32.2%	-13.6%	0.5%
COc1ccccc1CNC(=O)c1cnn2c(C(F)F)cc(C)nc12	-0.1	-22.3%	23.1µM*	0.8%
CCOc1ccccc1N(C)C(=O)NCc1noc2ccccc12	·	·	·	2.7%
Cc1ccc(C(=O)N(CC(=O)Nc2sc(C)c(C)c2C(N)=O)C2CCCC2)cc1	-0.2	-19.0%	?	-0.2%
N#C/C(=C\c1ccc(-c2ccccc2[N+](=O)[O-])o1)C(=O)Nc1nc(-c2cccs2)cs1	0.1	3.0%	20.6µM*	-0.4%
COC(=O)c1ccsc1NC(=O)CCS(=O)(=O)c1ccccc1	-3.0	-33.3%	2.8%	12.6µM*
